# A selection: hits, their analogues and other compounds. The true share with any hit is near 21%.
# Pf growth 96h: P. falciparum growth inhibition at 96 hour, primary screen for plastid delayed-death inhibitors; Potency, µM (top dose mostly 28.7 µM), without a hit: top-dose activity change, negative = inhibition, most hits filed as inhibitors; P. falciparum luciferase reporter growth, 96 h; actives 6.9% (n = 320,000); further: potency means the concentration at half of the fitted maximal effect; on the % scale 0 is the no-effect control and ±100 the full control effect
#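 Readout is luminescence from an integrated firefly luciferase in P. falciparum. Red cells, 2% hematocrit and 0.05% parasitemia final, were cultured with compound through two parasite generations (96 hours) at 37 C, 5% CO2.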
# Cycloheximide cs: counter-screen hit for Shiga toxin inhibitors, cycloheximide; AID 2314; actives 12% (n = 300,000); cell reporter, cycloheximide protein synthesis inhibition counterscreen; max response, %; in the data active means max response mostly above about 13%, no sharp cut-off; inactive means mostly below about 14%; further: read at 38.3 µM for the half of the compounds with a filed dose; 0% is about no effect
# Pf growth 48h: inhibits P. falciparum growth in the first generation, 48 h; Potency, µM (series often up to 28.7 µM), inactives show top-dose activity change, negative = inhibition, most hits filed as inhibitors; P. falciparum luciferase growth in erythrocytes, 48 h; AID 504832; actives 5.9% (n = 310,000); further: potency means the concentration at half of the fitted maximal effect; on the % scale 0 is the no-effect control and ±100 the full control effect
#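 Compounds are pin-transferred into medium, infected erythrocytes (2% hematocrit, 0.1% parasitemia final) are added, and plates sit one parasite generation at 37 C in 5% CO2. Detection reagent is then added and luminescence measured.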
# Sm TGR block: inhibitors of Schistosoma mansoni thioredoxin glutathione reductase. Q962Y6. purified TGR, DTNB reduction, TNB absorbance 405 nm. Potency, µM (titrated, usually from 114 µM), inactives show at the top dose activity change, negative = inhibition, actives largely listed as inhibitors. actives 3% (n = 360,000). AID 485364; further: potency means the concentration at half of the fitted maximal effect; on the % scale 0 is the no-effect control and ±100 the full control effect; nearly all actives have a fitted effect of over 60% in size
#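 TGR 20 nM + NADPH 100 uM (dispensed conc.), cpd preinc 15 min RT; start with NADPH (500 uM addition) then DTNB (15 mM addition). Kinetic TNB absorbance, 405 nm filter. Four-parameter Hill fit across titration.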
# Shiga toxin inh: inhibitors of Shiga toxin in Vero cells; Vero cells, Shiga toxin protein synthesis inhibition reporter; inhibition, % at 38.7 µM; actives 9.2% (n = 290,000); AID 2315; in the data active means inhibition mostly above about 28%, no sharp cut-off; inactive means mostly below about 43%; further: 0% is about no effect
# NS1 function inh: inhibitors of influenza NS1 protein function; Potency, µM (highest dose often 46.1 µM), for inactives: at the top dose activity, positive = more growth; actives 0.4% (n = 270,000); AID 2326; calls by dose curve; further: potency means the concentration at half of the fitted maximal effect; actives are rising curves; nearly all actives have a fitted effect of over 50% in size
#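 Read-out: OD600 growth recovery of NS1-expressing budding yeast. Cells grown overnight at 30C in -URA glucose medium, washed, resuspended and diluted 1:100 in 2% galactose assay medium, pH 6.0. Same strain lacking NS1 served as positive control.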
# Starred values were filed as active, the others as inactive; i = inactive; ? = inconclusive; · = no result shown; + = active, no number; [ ] = dose if it differs, or a comment. Unless noted, the call rests on the fitted dose curve; in most records, active means well fitted curve in the direction sought with a large enough effect; inconclusive means small, poorly fitted or top-dose-only effect, or another doubt; inactive means no such curve, though single readings can be large; an effect the other way counts as inactive or inconclusive.
SMILES,Pf growth 96h,Cycloheximide cs,Pf growth 48h,Sm TGR block,Shiga toxin inh,NS1 function inh
Cc1ccc(-c2nc3scc(CCNS(=O)(=O)c4ccc(C)c(C)c4)n3n2)cc1,·,·,·,7%,·,·
COc1ccccc1S(=O)(=O)Cc1ccc(C(=O)N2CCN(c3cccc(Cl)c3)CC2)o1,4%,11,12µM*,-19%,-3,24%
CC(=O)c1oc2ccccc2c1NC(=O)CN1CCCCC1,-28%,8,-9%,7%,2,-4%
COc1ccccc1C(=O)NCCC(=O)Nc1ccc(S(=O)(=O)N2C(C)CCCC2C)cc1 (centres undefined),?,·,15µM*,-7%,·,·
COC(=O)C1CCN(Cc2cc(=O)oc3cc(OC)ccc23)CC1,·,26,-9%,-2%,63,-13%
COC(=O)c1ccc(C23CC4(C2)[C@H](CN(Cc2ccc(C(F)(F)F)cc2)[C@@H]4c2ccccc2)C3c2ccc(Cl)nc2)cc1 (some centres undefined),12µM*,-6,5.2µM*,?,-4,6%
COc1cccc(Nc2nc3cc(OC)ccc3cc2C#N)c1,5.2µM*,-3,-1%,11%,-9,4%
Cc1ccccc1-c1n[nH]c(=S)n1/N=C/C=C/c1ccco1,9%,-3,1%,14µM*,20,2%
O=C(OCc1csc(-c2ccccc2)n1)c1cccs1,·,34*,·,15%[11.4 µM],49*,-76%
CCC1CCC2(CC1)NC(=O)N(CC(=O)c1c(C)[nH]c3ccccc13)C2=O (centres undefined),?,-2,?,-18%,-2,-25%
CC(C)Oc1ccc(C2CC(=O)N(C)C2=O)cc1 (centres undefined),270%,-3,38%,5%,23,5%
CCCN(CC(=O)Nc1ccccc1C)C(=O)c1oc2ccc(OCC)cc2c1C,7.4µM*,·,2.9µM*,-2%,·,·
O=c1c2ccccc2c(-c2ccccc2)nn1-c1cc(Cl)cc(Cl)c1,?,1,?,0%,14,-3%
C=C1C2(C(=O)Nc3ccc(SC(F)F)cc3)CCC(C2)C1(C)C (centres undefined),?,-4,4%,5%,-5,-6%
COc1cccc(NC(=O)CN(C)CC(=O)c2c(C)[nH]c3ccccc23)c1,12µM*,·,?,18µM*,·,·
CC(=O)Nc1ccc(NC(=O)C(C)OC(=O)CCCOc2ccc(Cl)c(C)c2)cc1 (centres undefined),32%,-1,48%,-4%,8,-6%
O=[N+]([O-])c1ccc(C[n+]2cc(-c3ccccc3)n3c2CCCCC3)cc1,-84%,-3,5.2µM*,1%,0,·
Cc1cc(C)c2oc(-c3cccc(N)c3)nc2c1,67%,52*,218%,9%,106*,-52%
CCCN(CCC)C(=O)Cc1coc2ccc3ccccc3c12,·,15,12µM*,0%,-11,-6%
N#Cc1nc(Cc2ccccc2)oc1NCc1ccccc1,17%,28*,-6%,-7%,+,-17%
C/C(=C\C(=O)c1ccc(F)cc1)Nc1ccc(N2CCOCC2)cc1,·,12,-10%,-8%,14,-15%
CCOC(=O)c1cnc2ccc(C)cc2c1Sc1ccccc1,?,34*,?,?,62*,15%
O=C(COc1ccc(F)cc1)Nc1ccccc1C(=O)OCc1cc(=O)n2ccsc2n1,·,·,·,-10%,·,·
CC1CCN(S(=O)(=O)c2cc(C(=O)NCc3ccc(N(C)C)cc3)n(C)c2)CC1,·,·,·,-5%,·,·
C=CCn1c(=S)[nH]c2nc3c(cc2c1=O)CCCC3,38%,29*,9%,0%,29*,-6%
SMILES,Pf growth 96h,Cycloheximide cs,Pf growth 48h,Sm TGR block,Shiga toxin inh,NS1 function inh
CC(=O)/C(C#N)=C1\NC(=O)C(Cc2ccc(F)cc2)S1 (centres undefined),-12%,4,?,-1%,-6,2%
CCNc1oc(/C=C/c2ccc(OCC)cc2)nc1C#N,?,16*,?,-30%,38*,-7%
Cc1c(Cl)cccc1NC(=O)COC(=O)c1c2c(nc3ccccc13)CCN(Cc1ccccc1)C2,2.9µM*,1,13µM*,17%,8,?
N#Cc1ccc(-c2ccc(F)cc2)nc1SCC(=O)Nc1sc2c(c1C#N)CCC2,24%,2,?,-21%,6,15%
Cc1ccsc1/C=N/NC(=O)c1sccc1C,107%,53*,68%,1%,95*,-12%
Cc1oc(C(C)(C)C)cc1C(=O)Nc1ccc2c(c1)OCCO2,·,53*,29%,-27%,102*,-52%
CCOC(=O)Cc1csc(NC(=O)c2cc3ccccc3o2)n1,-26%,23*,120%,4%,54*,·
Cc1cccc(/C=N/NC(=O)Cc2cccs2)c1,82%,33*,39%,2%,72*,-3%
CCc1nonc1NC(=O)COc1cc(C)c(Cl)c(C)c1,11%,-2,?,-5%,10,-24%
COc1cn(CC(=O)Nc2ccccc2)c(CN2CCCCC2)cc1=O,·,·,·,46%,·,·
N=C(N=C(N)N)N1CCc2ccccc21,3%,10,?,-4%,11,0%
Cc1ccc(CNC(=O)c2cc(C3CC3)nc3c2cnn3C(C)C)cc1,?,·,13µM*,-12%,·,·
Cc1ccn2cc(C(=O)Nc3ccccc3N3CCOCC3)nc2c1,?,7,5%,6%,4,-56%
Nc1nc(-c2ccc(Cl)cc2)nnc1-c1ccc(Br)cc1,122%,52*,87%,-10%,96*,-3%
COCCN1C(=O)c2[nH]nc(-c3ccccc3O)c2C1c1ccc(OCc2ccccc2)c(OC)c1 (centres undefined),·,-4,·,1%,-4,·
CC(=O)Nc1cc2c(=O)n(Cc3ccccc3)c(C)nc2cc1N1CCOCC1,12%,17*,-6%,6.3µM*,36,-2%
COC(=O)c1sccc1NC(=O)C1CC1,10%,1,33%,-9%,-6,9%
COc1ccc(Cc2nc3ccc(C(=O)NCCCN4CCN(C)CC4)cc3o2)cc1,·,·,·,-4%,·,·
CCOC(=O)N1CCC(NC(=O)CCC(=O)N2CCOc3ccccc32)CC1,?,7,37%,-19%,4,?

# High-throughput results: PubChem BioAssay, National Center for Advancing Translational Sciences (NCATS)
